Experimental data from PubChem BioAssay (NCI).
About 79,000 compounds went through this panel and 15% of them were active in at least one assay; those are over-represented in the sample as a whole. Active and inactive are the calls of the source. Rule as the data show it: active = growth inhibition above about 70%; inactive = the rest.

Tests used:
[1] = NCI Yeast Anticancer Drug Screen. Data for the rad50 strain (AID 155);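 also: 0% = growth of vehicle-only cultures of the same strain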; settings: S. cerevisiae rad50 strain growth inhibition; at 50.0 µM; hits give high values
Outline: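 Compounds were tested on a yeast strain with an engineered DNA damage repair alteration; the reported value is growth inhibition normalised to vehicle treatment.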

[2] = NCI Yeast Anticancer Drug Screen. Data for the mec2-1 strain (AID 157); settings: S. cerevisiae mec2-1 strain, at 50.0 µM, hits give high values
Outline: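 Readout is yeast growth inhibition, normalised to vehicle-treated controls, in the mec2-1 strain exposed to compound.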

[3] = NCI Yeast Anticancer Drug Screen. Data for the sgs1 mgt1 strain (AID 161);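 also: 0% = growth of cultures given vehicle only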; settings: S. cerevisiae sgs1 mgt1 strain, at 50.0 µM, hits give high values
Outline: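 Percent growth inhibition was derived by comparing compound-exposed mutant yeast with vehicle-exposed cultures. The strain carries alterations in DNA damage repair.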

[4] = NCI Yeast Anticancer Drug Screen. Data for the cln2 rad14 strain (AID 165);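 also: 0% = growth equal to vehicle treated cultures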; settings: S. cerevisiae cln2 rad14 strain, at 50.0 µM, hits give high values
Outline: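 Relative to vehicle controls, growth inhibition of compound-treated cln2 rad14 yeast was recorded.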

[5] = NCI Yeast Anticancer Drug Screen. Data for the bub3 strain (AID 167); settings: S. cerevisiae bub3 mutant strain, at 50.0 µM, hits give high values
Outline: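 Growth of a checkpoint-deficient yeast mutant is measured after compound exposure. Values represent inhibition relative to vehicle.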

[6] = NCI Yeast Anticancer Drug Screen. Data for the mlh1 rad18 strain (AID 175); settings: S. cerevisiae mlh1 rad18 strain growth inhibition; at 50.0 µM; hits give high values
Outline: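 Test agents were incubated with a yeast strain of defined genotype (DNA damage repair defect). Inhibition of growth was derived by comparison with vehicle-exposed cultures.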

SMILES | growth inhibition [1] | growth inhibition [2] | growth inhibition [3] | growth inhibition [4] | growth inhibition [5] | growth inhibition [6]
C=CCN1C(=O)/C(=C/c2ccc(OCC(=O)O)cc2)SC1=S | 5.7% (inactive) | -11.2% (inactive) | 0.05% (inactive) | -46.6% (inactive) | -1% (inactive) | -13.8% (inactive)
COc1nc2nccc-2c2occn12 | -29.4% (inactive) | -11.2% (inactive) | -16.8% (inactive) | -27.5% (inactive) | -9.6% (inactive) | -29.1% (inactive)
Cc1ccc(S(=O)(=O)Oc2cccc(C)c2)cc1 | 1.1% (inactive) | 17.1% (inactive) | 23% (inactive) | -69% (inactive) | 14.7% (inactive) | 33.7% (inactive)
COc1cc(C(NC(N)=O)c2cc3c(cc2O)OCO3)cc(OC)c1O (configuration not stated) | -1.4% (inactive) | 0.45% (inactive) | -12.2% (inactive) | -20.9% (inactive) | 12.4% (inactive) | 4.05% (inactive)
CN(C)C(=O)OCC1COc2ccccc2O1 (configuration not stated) | 15% (inactive) | -23.6% (inactive) | -23.1% (inactive) | -70.2% (inactive) | -11.1% (inactive) | -12.6% (inactive)
c1ccc2nc(N3CCCC3)c(N3CCCC3)nc2c1 | -8.75% (inactive) | -12.6% (inactive) | -10.7% (inactive) | -21.4% (inactive) | 57.8% (inactive) | -4.85% (inactive)
COc1ccc(-c2cc(-c3ccccc3)n(C3OCC(OC(C)=O)C(OC(C)=O)C3OC(C)=O)c(=S)c2C#N)cc1 (configuration not stated) | 12.1% (inactive) | 18.9% (inactive) | -12.7% (inactive) | 4.55% (inactive) | -3.6% (inactive) | 32.4% (inactive)
Cc1cc(=S)cc(C)[nH]1 | 17.1% (inactive) | 5.5% (inactive) | 11.3% (inactive) | 2.1% (inactive) | 0.45% (inactive) | 33.4% (inactive)
Cc1ccc(C)c2c(Cl)c3c(C)ccc(C)c3nc12 | -8.45% (inactive) | -4.65% (inactive) | 0.3% (inactive) | -29.4% (inactive) | -9.8% (inactive) | 7.25% (inactive)
COCCCNC(=O)C1C(=O)N(CCCOC)C(=O)/C1=N\N (configuration not stated) | 5.15% (inactive) | 21.1% (inactive) | 12.1% (inactive) | -9.3% (inactive) | -2.25% (inactive) | 17.1% (inactive)
[Co+2].[NH-]C(Cc1ccc(O)cc1)C(=O)O.[NH-]C(Cc1ccc(O)cc1)C(=O)O (configuration not stated) | 56.5% (inactive) | 10.2% (inactive) | 5.8% (inactive) | 16.3% (inactive) | 16% (inactive) | 34% (inactive)
Cc1cc(N)cc(C)n1 | 22.9% (inactive) | 28.6% (inactive) | -14.8% (inactive) | 0.7% (inactive) | 11.7% (inactive) | 11.7% (inactive)
CNc1ncnc2c1ncn2C1OC(CO)C(O)C1O (configuration not stated) | -1.4% (inactive) | 9.95% (inactive) | 4.45% (inactive) | -20.1% (inactive) | -4.1% (inactive) | 6% (inactive)
Cc1nc(C)c(N2CCN(S(=O)(=O)N(Cc3ccccc3)Cc3ccccc3)CC2)c(=O)[nH]1 | -22.7% (inactive) | -5.95% (inactive) | -32.3% (inactive) | 3.85% (inactive) | -5.65% (inactive) | 4.2% (inactive)
CCCCC(CC)COC(=O)COc1ccc(C(C)c2ccc(OCC(=O)OCC(CC)CCCC)cc2)cc1 (configuration not stated) | -6.6% (inactive) | 10.5% (inactive) | 7.9% (inactive) | -3.55% (inactive) | 3.2% (inactive) | -38.2% (inactive)
COC(=O)[C@]1(NC(=O)c2ccccc2)C[C@H]1C=O | 21% (inactive) | 15.2% (inactive) | 14.4% (inactive) | 10.9% (inactive) | 9.6% (inactive) | -54.8% (inactive)
O=C1CCN(Cc2ccco2)C(=O)N1 | 1% (inactive) | -12.3% (inactive) | 10.9% (inactive) | -41% (inactive) | -5.7% (inactive) | 10.2% (inactive)
COc1cc2c(c(Cl)c1O)C(=O)OC2 | -4.25% (inactive) | -7.8% (inactive) | 12.8% (inactive) | 3.55% (inactive) | -6.8% (inactive) | 17.4% (inactive)
COC(=O)c1cc2cc3ccccc3cc2cc1C(=O)OC | 1.7% (inactive) | 14.4% (inactive) | 11.8% (inactive) | -13.4% (inactive) | -26.1% (inactive) | -8.8% (inactive)

SMILES | growth inhibition [1] | growth inhibition [2] | growth inhibition [3] | growth inhibition [4] | growth inhibition [5] | growth inhibition [6]
O=[N+]([O-])c1ccc2c(c1)C(O)c1ccccc1-2 (configuration not stated) | 35.6% (inactive) | 24.6% (inactive) | 12.9% (inactive) | 26.9% (inactive) | 26.2% (inactive) | 29.1% (inactive)
O=C1c2ccccc2C(=O)N1C[P+](c1ccccc1)(c1ccccc1)c1ccccc1 | 41.9% (inactive) | 28.8% (inactive) | 32.4% (inactive) | 16.2% (inactive) | 2.25% (inactive) | 12.4% (inactive)
O=C(O)O.O=C(O)O.O=C(O)O.[Co] | -9.35% (inactive) | 38.3% (inactive) | -2.75% (inactive) | -11.6% (inactive) | 8.65% (inactive) | -5.05% (inactive)
C=CCNC(=O)ON1C(=O)CCC1=O | -19.8% (inactive) | 3.05% (inactive) | -35.6% (inactive) | -8.65% (inactive) | -22.9% (inactive) | -39.5% (inactive)
O=S(=O)(O)c1cc2nonc2c2ccccc12 | 2.75% (inactive) | -0.85% (inactive) | 12.9% (inactive) | 9.25% (inactive) | 0.9% (inactive) | -2.6% (inactive)
Nc1ccc(F)cc1C(F)(F)F | 6.65% (inactive) | -45% (inactive) | -4.55% (inactive) | -7.75% (inactive) | -8.05% (inactive) | 23% (inactive)
C[n+]1ccn(S(=O)(=O)[O-])c1 | 1.9% (inactive) | 4.2% (inactive) | -4.35% (inactive) | 0.55% (inactive) | -19.6% (inactive) | -8.05% (inactive)
O=C(Nc1cc(Cl)c(Oc2ccc(Cl)cc2)cc1S(=O)(=O)O)Nc1cccc(Cl)c1Cl | 99% (active) | 99.5% (active) | 99.6% (active) | 98.2% (active) | 98.7% (active) | 99.4% (active)
CC1=CC(=O)C(C(C)C)CC1 (configuration not stated) | 1.1% (inactive) | -1.05% (inactive) | -11.1% (inactive) | -43% (inactive) | -7.75% (inactive) | -0.35% (inactive)
Cc1c(-c2ccc3c(c2)OCO3)sc(N)c1C#N | 5% (inactive) | -15.5% (inactive) | 12.2% (inactive) | 4.25% (inactive) | 20.6% (inactive) | -7.75% (inactive)
CS(=O)(=O)c1[nH]nc2[nH]c(=O)[nH]c(=O)c12 | -30.5% (inactive) | -30.4% (inactive) | -26.5% (inactive) | -4.7% (inactive) | -28.8% (inactive) | 6.85% (inactive)
CC(=O)N(C)c1ccc(NC(=O)Cc2ccccc2)cc1 | 12.7% (inactive) | 22.7% (inactive) | 23.6% (inactive) | 9.95% (inactive) | 35.5% (inactive) | -2.35% (inactive)
NC(CSS(=O)(=O)O)=NCCSS(=O)(=O)O | -20.4% (inactive) | -12.4% (inactive) | -3.45% (inactive) | 7.45% (inactive) | -2.4% (inactive) | 3.95% (inactive)
CN1C(=O)CC(c2ccc(Cl)cc2)C1=O (configuration not stated) | 21.4% (inactive) | 21.4% (inactive) | -0.65% (inactive) | 2.5% (inactive) | -3.75% (inactive) | 2.65% (inactive)
Cc1nc(N)nc(C)c1N=Nc1cc(Br)ccc1Br | 26.1% (inactive) | -14.1% (inactive) | -15.4% (inactive) | -13.7% (inactive) | 0.35% (inactive) | -7.6% (inactive)
O=C(O)/C(=N\O)c1cnnn1-c1ccccc1 | -5.95% (inactive) | 11.9% (inactive) | -8.45% (inactive) | 3.35% (inactive) | -17.6% (inactive) | -25.9% (inactive)
Nc1nc2c(c(-c3ccccc3Cl)n1)COC/C2=C\c1ccccc1Cl | 15.7% (inactive) | 18.8% (inactive) | 54% (inactive) | 25.1% (inactive) | 41.1% (inactive) | 50% (inactive)
O=C(O)C1CC1(c1ccccc1)c1ccccc1 (configuration not stated) | 18.6% (inactive) | 4.65% (inactive) | -1.05% (inactive) | -24.8% (inactive) | -12.2% (inactive) | 15.8% (inactive)
